Compound activity as filed in PubChem.
In the library only some 12% were active in any assay of this set; here they are far more common.
Pf growth 96h – Primary qHTS for delayed death inhibitors of the malarial parasite plastid, 96 hour incubation. P. falciparum luciferase reporter growth, 96 h. Potency, µM (top dose mostly 28.7 µM), for inactives: top-dose activity change, negative = inhibition, most hits filed as inhibitors. hit rate 6.9% among 320,000; note: % is set by controls: 0 for no effect and ±100 for the full control effect
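Infected RBCs, 2% Hct / 0.05% parasitemia final; luciferase-reporter P. falciparum; cpd 96 h, 37 C, 5% CO2; luciferase detection reagent; luminescence.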
Sm TGR inh – qHTS Assay for the Inhibitors of Schistosoma Mansoni Peroxiredoxins. AID 485364, 2010. hit rate 3% among 360,000. Schistosoma mansoni thioredoxin glutathione reductase (TGR), Q962Y6. purified TGR, DTNB reduction, TNB absorbance 405 nm. Potency, µM (doses to about 114 µM), for the others: top-dose activity change, negative = inhibition, usual class: inhibitors; note: % is set by controls: 0 for no effect and ±100 for the full control effect; nearly all actives have a fitted effect of over 60% in size
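First, TGR (20 nM dispensed) and NADPH were mixed with compound. Second, a 15 min room-temperature incubation followed. Third, further NADPH and then DTNB were added to start the reaction. Finally, TNB absorbance was monitored kinetically.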
SARS PLpro yeast – qHTS of Yeast-based Assay for SARS-CoV PLP; hit rate 0.19% among 330,000; S. cerevisiae expressing SARS-CoV PLpro, growth rescue; AID 485353, 2010; Potency, µM (series often up to 32.9 µM), for inactives: top-dose activity, positive = growth rescue, actives largely listed as activators; calls by dose curve; note: 0% is about no effect; nearly all actives have a fitted effect of over 55% in size
AmpC no deterg – qHTS Inhibitors of AmpC Beta-Lactamase (assay without detergent) | P00811 | AmpC nitrocefin hydrolysis, absorbance 480 nm, 0.0001% Triton | Potency, µM (doses to about 57.1 µM), for the others: top-dose activity change, negative = inhibition, usual class: inhibitors | hit rate 0.52% among 330,000 | AID 485341, 2010;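 note: plate controls were no compound for no effect and no enzyme for full effect; nearly all actives have a fitted effect of over 20% in size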
Target sequence (P00811 whole entry, looked up): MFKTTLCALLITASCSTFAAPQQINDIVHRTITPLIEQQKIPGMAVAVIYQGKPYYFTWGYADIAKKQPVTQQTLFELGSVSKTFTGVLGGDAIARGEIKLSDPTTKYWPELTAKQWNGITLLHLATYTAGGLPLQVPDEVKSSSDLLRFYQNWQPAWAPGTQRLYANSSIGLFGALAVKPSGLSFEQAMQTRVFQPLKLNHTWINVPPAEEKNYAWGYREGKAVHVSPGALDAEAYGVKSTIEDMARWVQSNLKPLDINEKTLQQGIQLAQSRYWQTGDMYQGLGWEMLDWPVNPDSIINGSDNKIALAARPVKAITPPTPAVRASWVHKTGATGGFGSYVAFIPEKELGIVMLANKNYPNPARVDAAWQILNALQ
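AmpC (5.3 nM in the dispensed reagent) in 20 mM phosphate pH 7.0 with 0.01% (detergent screen) or 0.0001% Triton X-100 was preincubated with compounds for 15 min at room temperature. Nitrocefin was then added from an 800 uM solution, and hydrolysis was followed at 480 nm.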
AmpC inh detg – qHTS Inhibitors of AmpC Beta-Lactamase (assay with detergent); hit rate 0.041% among 370,000; AmpC hydrolysis of nitrocefin, absorbance 480 nm, 0.01% Triton; Potency, µM (doses to about 114 µM), for the others: at the top dose activity change, negative = inhibition, actives largely listed as inhibitors; P00811; AID 485294, 2010;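 note: 0% = no-compound wells and -100% = no-enzyme wells; nearly all actives have a fitted effect of over 25% in size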
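20 mM phosphate pH 7.0 + 0.01% (detergent screen) or 0.0001% Triton X-100; 5.3 nM AmpC reagent; cpd preinc 15 min RT; nitrocefin (800 uM stock) to start; A480 q20 s × 4 min; Activity was normalised to no-enzyme and no-compound control wells.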
Pf growth 48h – Primary qHTS for delayed death inhibitors of the malarial parasite plastid, 48 hour incubation | P. falciparum luciferase growth in erythrocytes, 48 h | Potency, µM (doses to about 28.7 µM), without a hit: at the highest dose activity change, negative = inhibition, usual class: inhibitors | hit rate 5.9% among 310,000; note: % is set by controls: 0 for no effect and ±100 for the full control effect
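Luminescence readout; reporter = integrated firefly luciferase in P. falciparum. RBC culture at 2% hematocrit, 0.1% parasitemia final, 37 C/5% CO2; decreased signal taken as growth inhibition.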
* = called active by the depositor; [ ] = remark or other dose. Unless noted, calls come from the whole dose curve; as a rule, active = well fitted curve in the direction sought with a large enough effect; inconclusive = small, poorly fitted or top-dose-only effect, or another doubt; inactive = no such curve, though single readings can be large; an effect the other way counts as inactive or inconclusive. Potency is the fitted concentration of half-maximal effect.

For Cc1ccc(C)c(CN2CCN(c3ncccn3)CC2)c1 the results were Pf growth 96h inconclusive, Sm TGR inh 9%, SARS PLpro yeast 2%, AmpC no deterg -3%, AmpC inh detg -14% and Pf growth 48h 6%.
CCOC(=O)c1nn(-c2ccc(C)c(C)c2)c(=O)c2c(N)scc12 was read as Pf growth 96h 13µM*, Sm TGR inh 0%, SARS PLpro yeast -2%, AmpC no deterg -43%, AmpC inh detg 1% and Pf growth 48h 8%.
Screening Cc1ccc(C2C(C(=O)c3sc(C)nc3C)=C(O)C(=O)N2CCN2CCOCC2)o1 (configuration not stated) returned Pf growth 96h 30%, Sm TGR inh 40µM*, SARS PLpro yeast -6%, AmpC no deterg -7%, AmpC inh detg -3% and Pf growth 48h 2%.
`O=C(CN1CCc2ccccc2C1)Nc1ccccc1N1CCCCCC1` gave Sm TGR inh 5%, SARS PLpro yeast -11%, AmpC no deterg -12%, AmpC inh detg -7% and Pf growth 48h 13µM*.
For COc1ccc(/C=C(\NC(=O)c2ccccc2)C(=O)OC[C@@H]2CCC[N+]3(C)CCCCC23)cc1OC (some centres not stated) the results were Pf growth 96h -14%, Sm TGR inh -3%, SARS PLpro yeast 4%, AmpC no deterg -22%, AmpC inh detg inconclusive and Pf growth 48h inconclusive.
For CCN(CC)c1ccc(/C=C(/C#N)c2nc3ccc(C)cc3[nH]2)c(OC(C)C)c1 the results were Pf growth 96h 10µM*, Sm TGR inh -1%, SARS PLpro yeast -2%, AmpC no deterg -28%, AmpC inh detg -6% and Pf growth 48h inconclusive.
Screening CCC(C)C1NC(=O)C(Cc2ccc(O)cc2)NC(=O)C(N)CSSCC(C(=O)N2CCCC2C(=O)NC(CC(C)C)C(=O)NCC(N)=O)NC(=O)C(CC(N)=O)NC(=O)C(CCC(N)=O)NC1=O (configuration not stated) returned Pf growth 96h inconclusive and Pf growth 48h 2%.
For CCc1nnc(NC(=O)c2cc(=O)c3cc(C)ccc3o2)s1 the results were Sm TGR inh 9% and AmpC inh detg 16%.
`Oc1c(C(c2ccccc2Cl)N2CCC(O)CC2)sc2nc(-c3ccco3)nn12` (configuration not stated) gave Sm TGR inh -7% and AmpC inh detg 1%.
CN(C)CCN1C(=O)c2ccccc2N(C)c2ccccc21 was read as Pf growth 96h 3µM* and Pf growth 48h -18%.
For CCCOc1ccc(-c2nc(N3CCN(C)CC3)c3ccccc3n2)cc1 the results were Pf growth 96h inconclusive, Sm TGR inh 2%, SARS PLpro yeast -3%, AmpC no deterg 159%, AmpC inh detg inconclusive and Pf growth 48h -1%.
Screening Cc1cc(C)c(/C=C/c2onc(C)c2S(=O)(=O)N2CCC(C(=O)N3CCN(c4ccccc4)CC3)CC2)c(C)c1 returned Sm TGR inh 3% and AmpC inh detg 9%.
`Cc1ccccc1C(=O)N1CCN(c2ccc([N+](=O)[O-])c(NCc3ccco3)c2)CC1` gave Pf growth 96h inconclusive, Sm TGR inh -21%, SARS PLpro yeast -9%, AmpC no deterg 6%, AmpC inh detg -6% and Pf growth 48h 13µM*.
`Cc1ccc2nc(CN3CCN(C(=O)Nc4ccc(F)cc4)CC3)oc2c1` gave Sm TGR inh -9% and AmpC inh detg -7%.
Screening COc1ccc(C(=O)CC(=O)c2ccc(C(C)(C)C)cc2)cc1 returned Pf growth 96h 3% and Pf growth 48h 75%.
For CCC(C)(C)n1nnnc1C(c1ccc(OC)c(OC)c1)N1CCN(c2ccccc2)CC1 (configuration not stated) the results were Pf growth 96h 26%, Sm TGR inh 50µM*, SARS PLpro yeast 3%, AmpC no deterg 96%, AmpC inh detg -9% and Pf growth 48h inconclusive.
`Cc1c(C(=O)OCC(=O)N2CCN(c3ccccc3)CC2)oc2ccccc12` gave SARS PLpro yeast 1% and AmpC no deterg -2%.
`COc1ccc(C2=NOC(Cn3c(Cc4ccc(Cl)cc4)nc4c3c(=O)n(C)c(=O)n4C)C2)cc1` (configuration not stated) gave Pf growth 96h 13µM*, Sm TGR inh 1%, SARS PLpro yeast -1%, AmpC no deterg 3%, AmpC inh detg -9% and Pf growth 48h -9%.
Screening Brc1cccc(CNc2nc3ccccc3n2CCN2CCCCC2)c1 returned Pf growth 96h 12µM*, Sm TGR inh 13%, SARS PLpro yeast 0%, AmpC no deterg 5%, AmpC inh detg -11% and Pf growth 48h inconclusive.
`Cc1ccc(C(=O)C2=C(O)C(=O)N(CCN3CCOCC3)C2c2ccccn2)o1` (configuration not stated) gave Sm TGR inh 45µM*, SARS PLpro yeast 0%, AmpC no deterg -19%, AmpC inh detg -9% and Pf growth 48h 6%.
Screening Cc1ccc(CNC(=O)C2CCC(=O)N(CC3CCCCC3)C2)o1 (configuration not stated) returned Pf growth 96h inconclusive, Sm TGR inh 28µM*, SARS PLpro yeast 16%, AmpC no deterg 37%, AmpC inh detg inconclusive and Pf growth 48h 10%.
`COc1ccc(-c2nc3ccc(N4CCN(C)CC4)cc3c(=O)[nH]2)cc1` gave Pf growth 96h 52%, Sm TGR inh 7%, SARS PLpro yeast 0%, AmpC no deterg -16%, AmpC inh detg 5% and Pf growth 48h inconclusive.
CCOC(=O)c1oc2cc(O)ccc2c(=O)c1-c1ccccc1OC was read as Pf growth 96h -2%, Sm TGR inh -17%, SARS PLpro yeast -7%, AmpC no deterg -25%, AmpC inh detg -3% and Pf growth 48h -7%.
`Cc1cc(C)n(CC(O)COc2ccccc2C(=O)Nc2ccccc2)n1` (configuration not stated) gave Pf growth 96h inconclusive, Sm TGR inh 0%, SARS PLpro yeast 9%, AmpC no deterg 4%, AmpC inh detg -14% and Pf growth 48h 1.9µM*.
